Screening results as filed in PubChem.
ANO1 activ: activates or potentiates the mouse TMEM16A chloride channel; HEK293 TMEM16A/YFP-H148Q/I152L, iodide quench fluorescence; stronger effect = lower value; B-score at 10 µM; actives 0.3% (n = 340,000);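 active means fluorescence-ratio B-score plate-corrected deviation score at least 3 library SD below zero, with starting fluorescence score within 5 deviations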;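 further: channel opened by trigger with iodide after compound preincubation; score built on the fluorescence ratio of max minus min over baseline; more negative score means more quench and so TMEM16A activation or potentiation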
ANO1 block: blocks the mouse calcium-activated chloride channel TMEM16A. HEK293 TMEM16A/YFP iodide influx fluorescence, ionomycin. Q8BHY3. normalized B-score (activity score, 25-100; higher = stronger inhibition) at 10 µM. actives 1.2% (n = 310,000);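 active means ratio plate-corrected score three or more library SD toward inhibition, starting fluorescence score within five deviations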;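 further: score derived from kinetic fluorescence span divided by baseline fluorescence per well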
CHT PAM: allosterically activates the human high affinity choline transporter | actives 0.49% (n = 310,000) | B-score at 10 µM | CHT-expressing cells, membrane potential dye, choline EC20; stronger effect = higher value; LV-AA mutant CHT in HEK293 cells;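 active means initial fluorescence not abnormally high and integrated response B-score, plate-corrected, over 3 SD above library mean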
Kir21 block: blocks the mouse Kir2.1 inward-rectifier potassium channel | HEK293-Kir2.1, FluxOR thallium flux fluorescence; stronger effect = lower value | B-score at 10 µM | actives 0.85% (n = 310,000);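 active means fluorescence ratio B-score at or below minus 3 SD of library scores, with starting-brightness B-score within 2 SD, cut at about -4.2 in these data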;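 further: channel flux triggered by added potassium and thallium sulfate stimulus; B-score of peak minus minimum fluorescence over baseline after thallium stimulus; more negative B-score means stronger Kir2.1 block with less thallium influx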
CHT block: inhibitors of human choline transporter CHT. Q9GZV3. CHT-expressing cells, membrane potential dye, choline response; stronger effect = lower value. B-score at 10 µM. actives 0.86% (n = 310,000). AID 488975;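 active means B-score over 3 SD under the library average, and starting fluorescence ratio not unusually high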;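 further: choline stimulus applied at its EC90 after an EC20 pre-addition; B-score computed on integrated fluorescence ratio after choline addition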
Rce1 inh: inhibitors of yeast Ras-converting enzyme; Q03530; yeast membranes, quenched prenylated peptide cleavage fluorescence; calls only; actives 0.27% (n = 290,000); AID 2563;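 active means fall in fluorescence gain of 50% or more versus controls, with final raw signal at or below 3038400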;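 further: plate controls were neutral control wells for no effect and wells lacking membranes for full effect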
The depositor's hits bear a star. In the library only some 3.2% were active in any assay of this set; here they are far more common.

What do the screens show for `CCC(Sc1nc2cc(OC)c(OC)cc2c(=O)n1Cc1ccco1)C(=O)NCCOC` (stereo not drawn)?
ANO1 activ: inactive; ANO1 block: inactive; CHT PAM: inactive; Kir21 block: -1.9; CHT block: inactive; Rce1 inh: inactive

What do the screens show for `CCC(C(=O)c1ccc(O)cc1)c1ccccc1` (stereo not drawn)?
ANO1 activ: inactive; ANO1 block: inactive; CHT PAM: inactive; Kir21 block: -5*; CHT block: inactive; Rce1 inh: inactive

How did COc1ccc(N2CC(C(=O)N3CCN(Cc4ccc5c(c4)OCO5)CC3)CC2=O)cc1 (stereo not drawn) do in these assays?
ANO1 activ: inactive; ANO1 block: inactive; CHT PAM: inactive; Kir21 block: -0.5; CHT block: inactive; Rce1 inh: inactive

What do the screens show for `O=C(c1cccnc1)N1CCN(Cc2cccc(Br)c2)CC1`?
ANO1 activ: -5.8*; ANO1 block: inactive; CHT PAM: inactive; Kir21 block: 0.19; CHT block: inactive; Rce1 inh: inactive

What do the screens show for `O=C(CN1C(=O)NC2(CCCCCCC2)C1=O)Nc1ccc(Cl)cc1`?
ANO1 activ: inactive

How did Cc1ccc(C2C3=C(NCCN=C3c3ccccc3)C(=O)N2c2ccccc2)cc1 (stereo not drawn) do in these assays?
ANO1 activ: inactive; ANO1 block: inactive; CHT PAM: inactive; Kir21 block: -8.8*; CHT block: inactive; Rce1 inh: inactive

What do the screens show for `O=C(c1cc(-c2ccccc2Cl)nc2ccc(Br)cc12)N1CCN(c2ccccn2)CC1`?
ANO1 activ: inactive; ANO1 block: 25*; CHT PAM: inactive; Kir21 block: 0.65; CHT block: inactive; Rce1 inh: inactive

How did O=C(Nc1ccccc1)N1CCN(CCc2ccccc2)CC1 do in these assays?
ANO1 activ: inactive; ANO1 block: inactive; CHT PAM: inactive; Kir21 block: 2.2; CHT block: inactive; Rce1 inh: inactive

Results for CC1(c2nnc(-c3cccc(Cl)c3)o2)CC(c2ccccc2)=NO1 (stereo not drawn) ?
ANO1 activ: inactive; ANO1 block: inactive; CHT PAM: inactive; Kir21 block: 0.01; CHT block: inactive; Rce1 inh: inactive

What do the screens show for `CCCCOc1ccc(-c2cc(C(=O)NNC(=S)NCC)c3ccccc3n2)cc1`?
ANO1 activ: inactive; ANO1 block: 100*; CHT PAM: inactive; Kir21 block: -0.61; CHT block: inactive; Rce1 inh: inactive

What do the screens show for `Cc1cc(NS(=O)(=O)c2cn(C)nc2C)no1`?
ANO1 activ: inactive; ANO1 block: inactive; CHT PAM: inactive; Kir21 block: 1.8; CHT block: inactive; Rce1 inh: inactive

How did O=S(=O)(O)c1cc2oc(-c3ccccc3)nc2c2ccccc12 do in these assays?
ANO1 activ: inactive; ANO1 block: inactive; CHT PAM: inactive; Kir21 block: 0.31; CHT block: inactive; Rce1 inh: active

Results for CCOc1ccccc1NC(=O)C(Sc1ccccc1)c1ccccc1 (stereo not drawn) ?
ANO1 activ: inactive; ANO1 block: 100*; CHT PAM: inactive; Kir21 block: 2.8; CHT block: inactive; Rce1 inh: inactive

What do the screens show for `CC(C)(C)OC(=O)NCCCCCc1cn([C@@H](CO)C(=O)NCCCCCCCCCCC(=O)N2CCN(C(=O)OC(C)(C)C)CC2)nn1`?
ANO1 activ: inactive; ANO1 block: 100*; CHT PAM: inactive; CHT block: inactive

Results for N=c1n(Cc2ccccc2)c2ccccc2n1CC(O)c1ccccc1 (stereo not drawn) ?
ANO1 activ: inactive; ANO1 block: inactive; CHT PAM: inactive; Kir21 block: -3.8; CHT block: inactive; Rce1 inh: inactive

Results for CC(C)S(=O)(=O)C1=NSC2=NC(=O)/C(=C\c3ccc(-c4cccc(C(=O)O)c4)o3)C(=N)N21 ?
ANO1 activ: inactive
